# Test results from PubChem BioAssay AID1347414 (National Center for Advancing Translational Sciences (NCATS), 2020).
# Inconclusive results are not listed. Calls of active or inactive are those of the source. Calls come from the whole dose curve; as a rule, active = well fitted inhibition curve with a large enough effect; inconclusive = small, poorly fitted or top-dose-only effect; inactive = no such curve, though single readings can be large or run the other way.
# Experiment: qHTS to identify inhibitors of the type 1 interferon - major histocompatibility complex class I in skeletal muscle: Secondary screen by immunofluorescence; note: nearly all actives have a fitted effect of over 70% in size;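 for activity change, negative = inhibition: digitonin at 100 µM served as the cytotoxic control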
# Conditions: C25cl48 myoblasts, IFN-b induced HLA-ABC immunofluorescence, 24 h, Viability; series mostly up to 49.8 µM; activity change, negative = inhibition: at the top concentration
# Summary of the method: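 Immortalized human myoblasts C25cl48 were stimulated with 4.0 ng/ml IFN-beta and exposed to an 11-point 1:3 compound titration, top 50 uM, for 24 h at 37 C. They were then fixed and immunostained for HLA-ABC, and quantified by laser scanning cytometry.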
# % is set by controls: 0 for no effect and ±100 for the full control effect; potency is the fitted concentration of half-maximal effect.
SMILES,"activity change, negative = inhibition",Potency
COc1cccc2c1C(=O)c1c(O)c3c(c(O)c1C2=O)C[C@@](O)(C(=O)CO)C[C@@H]3O[C@H]1C[C@H](N)[C@H](OC2CCCCO2)[C@H](C)O1 (some centres not stated),4.58% (inactive),
O=C(NC1CCNCC1)c1[nH]ncc1NC(=O)c1c(Cl)cccc1Cl,8.03% (inactive),
COc1c(C)cnc(Cn2cnc3c(Cl)nc(N)nc32)c1C,-3.79% (inactive),
CN1CCC(c2c(O)cc(O)c3c(=O)cc(-c4ccccc4Cl)oc23)C1CO (configuration not stated),-0.712% (inactive),
CCCCC(=O)OCC(=O)[C@H]1[C@H](C)C[C@H]2[C@@H]3C[C@H](F)C4=CC(=O)C=C[C@]4(C)[C@@]3(F)[C@@H](O)C[C@@]21C,15.7% (inactive),
CCN(CC)CCOc1ccc(Nc2ncc3cc(-c4c(Cl)cccc4Cl)c(=O)n(C)c3n2)cc1,,9.13 µM (active)
CC(C)(C)c1ccc(S(=O)(=O)/C=C/C#N)cc1,,3.24 µM (active)
COc1cccc2nc(-c3cccs3)nc(NN3C(=O)C=C(C)C3=O)c12,,16.2 µM (active)
COc1ccc(-c2ccc3ncc4c(c3c2)n(-c2ccc(N3CCNCC3)c(C(F)(F)F)c2)c(=O)n4C)cn1,,1.02 µM (active)
CCS(=O)(=O)N1CC(CC#N)(n2cc(-c3ncnc4[nH]ccc34)cn2)C1,-2.18% (inactive),
Cc1cc(-n2c(=O)ccc3cnc4[nH]ccc4c32)ccc1F,-7.36% (inactive),
CN1CC[C@H](c2c(O)cc(O)c3c(=O)cc(-c4ccccc4Cl)oc23)[C@H](O)C1,-1.82% (inactive),
CC(=O)OCC(=O)[C@@]1(O)CC[C@H]2[C@@H]3CCC4=CC(=O)C=C[C@]4(C)[C@H]3[C@@H](O)C[C@@]21C,30% (inactive),
CCc1cc(C(N)=O)ccc1-n1nc(C(C)C)c2c(-n3cnc(-c4cnn(C)c4)c3)ccnc21,0.722% (inactive),
CN(c1ncccc1CNc1nc(Nc2ccc3c(c2)CC(=O)N3)ncc1C(F)(F)F)S(C)(=O)=O,-17.6% (inactive),
CO[C@H]1C(=O)[C@]2(C)[C@@H](OC)C[C@H]3OC[C@@]3(OC(C)=O)[C@H]2[C@H](OC(=O)c2ccccc2)[C@]2(O)C[C@H](OC(=O)[C@H](O)[C@@H](NC(=O)OC(C)(C)C)c3ccccc3)C(C)=C1C2(C)C,0.182% (inactive),
C/C=C1\NC(=O)[C@H]2CSSCCC=C[C@H](CC(=O)N[C@H](C(C)C)C(=O)N2)OC(=O)[C@H](C(C)C)NC1=O,,8.14 µM (active)
CNC(=O)c1cc(Oc2ccc(NC(=O)Nc3cc(C(C)(C)C)nn3-c3ccc4ncccc4c3)c(F)c2)ccn1,-10.6% (inactive),
Cc1cc2c(cc1CC(=O)c1sccc1S(=O)(=O)Nc1onc(C)c1Cl)OCO2,2.91% (inactive),

SMILES,"activity change, negative = inhibition",Potency
CC(C)c1c(-c2ccccc2)nc2c(C#N)c[nH]n2c1=O,7.47% (inactive),
Cn1cc(CNCC2CCN(c3ncc(C(=O)NO)cn3)CC2)c2ccccc21,13.2% (inactive),
Cc1cc(O)c(-c2ccc([C@@H](C)CN(C)C)cc2)c2c1[nH]c(=O)c1sccc12,-26.3% (inactive),
CN1CCN(C(=O)c2ccc3cc(CCNc4ncnc5ccc(C#N)cc45)ccc3c2)CC1,3.61% (inactive),
CNC(=O)c1ccc(Nc2ncc(C(F)(F)F)c(NCc3nccnc3N(C)S(C)(=O)=O)n2)cc1,-9.86% (inactive),
CCCOc1ccc2nc(NC(=O)OC)[nH]c2c1,-8.07% (inactive),
Nc1ccccc1NC(=O)c1ccc(CNc2nccc(-c3cccnc3)n2)cc1,-4.92% (inactive),
COc1cccc2c1C(=O)c1c(O)c3c(c(O)c1C2=O)C[C@@](O)(C(=O)CO)C[C@@H]3O[C@H]1C[C@H](N)[C@H](O)[C@H](C)O1,2.3% (inactive),
CC(C)[C@H](C(=O)Nc1ccc(C(=O)NO)cc1)c1ccccc1,-1.44% (inactive),
COc1ccc(-c2nc(N3CCOCC3)c3sc(CN(C)c4ncc(C(=O)NO)cn4)cc3n2)cn1,-4.79% (inactive),
CC[C@]1(O)C[C@H]2CN(CCc3c([nH]c4ccccc34)[C@@](C(=O)OC)(c3cc4c(cc3OC)N(C=O)[C@H]3[C@@](O)(C(=O)OC)[C@H](OC(C)=O)[C@]5(CC)C=CCN6CC[C@]43[C@@H]65)C2)C1,3.97% (inactive),
CCc1c(O)cc(O)c(C(=O)c2ccc(OCCN3CCOCC3)c(OC)c2)c1CC(=O)N(CCOC)CCOC,-4.12% (inactive),
CN(C)Cc1c(C(=O)NCCOc2ccc(C(=O)NO)cc2)oc2ccccc12,-1.08% (inactive),
Fc1ccc(CNc2ncnc3ccc(F)cc23)cc1,8.45% (inactive),
CC(=O)c1ccc2c(c1)c1cc(C(C)=O)ccc1n2CCNC(C)C,3.4% (inactive),
CC(C)(C)CC(=O)OCC(=O)[C@@]1(O)CC[C@H]2[C@@H]3CCC4=CC(=O)C=C[C@]4(C)[C@H]3[C@@H](O)C[C@@]21C,-16.5% (inactive),
COc1ccc(F)c(F)c1C(=O)c1cnc(NC2CCN(S(C)(=O)=O)CC2)nc1N,1.88% (inactive),
Nc1nc(Nc2ccc(S(N)(=O)=O)cc2)nn1C(=O)c1c(F)cccc1F,-5.13% (inactive),
